Screening results from PubChem BioAssay.
Sampled rows, rich in hits. Any-hit rate of the full collection: about 13%.
USP30 inh: inhibitors of human USP30 deubiquitinase; inhibition, % at 25 µM; AID 1645860, 2021; purified USP30, Ub-rhodamine cleavage fluorescence; Ubiquitin carboxyl-terminal hydrolase 30 (Homo sapiens), Q70CQ3; 47,000 compounds, 5.3% hits
USP17 block: inhibitors of human USP17 deubiquitinase; AID 1645855, 2021; 47,000 compounds, 6.5% hits; purified USP17, Ub-rhodamine cleavage fluorescence, 3 h; inhibition, % at 50 µM
Target sequence (A8MUK1 whole entry, looked up): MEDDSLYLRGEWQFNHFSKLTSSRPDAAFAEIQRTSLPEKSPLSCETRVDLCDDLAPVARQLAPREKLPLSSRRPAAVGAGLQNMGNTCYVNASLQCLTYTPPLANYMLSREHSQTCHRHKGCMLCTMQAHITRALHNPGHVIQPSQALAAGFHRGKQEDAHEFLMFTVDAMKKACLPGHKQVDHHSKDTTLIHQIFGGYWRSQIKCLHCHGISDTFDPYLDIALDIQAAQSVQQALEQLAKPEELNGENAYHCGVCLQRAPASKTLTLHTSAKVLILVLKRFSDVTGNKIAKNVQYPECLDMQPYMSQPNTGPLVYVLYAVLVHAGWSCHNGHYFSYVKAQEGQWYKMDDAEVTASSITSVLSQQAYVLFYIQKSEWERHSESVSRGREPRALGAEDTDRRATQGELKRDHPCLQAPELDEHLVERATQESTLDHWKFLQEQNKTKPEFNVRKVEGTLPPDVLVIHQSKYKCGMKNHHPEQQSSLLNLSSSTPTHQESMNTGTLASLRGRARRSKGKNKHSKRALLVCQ
USP28 block: inhibitors of human USP28 deubiquitinase; purified USP28, Ub-rhodamine cleavage fluorescence, 30 min; inhibition, % at 25 µM; Ubiquitin carboxyl-terminal hydrolase 28 (Homo sapiens), Q96RU2; 47,000 compounds, 3% hits
USP8 block: inhibitors of human USP8 deubiquitinase | AID 1645853, 2021 | 47,000 compounds, 4.2% hits | Ubiquitin carboxyl-terminal hydrolase 8 (Homo sapiens), P40818 | purified USP8, Ub-rhodamine cleavage fluorescence, 30 min | inhibition, % at 20 µM
Starred values were filed as active, the others as inactive; i = inactive; . = not tested or not shown. No stated cut-off is given here; in the data, active means inhibition above about 30%; inactive means the rest.

SMILES | USP30 inh | USP17 block | USP28 block | USP8 block
CC(O)/C=C/C1OC(=O)CC1Nc1ccc(CO)cc1 (configuration not stated) | 0 | 44* | 2 | 4
COc1ccc(CN2CC[C@@H]3[C@H]2C(=O)NC[C@H](CCC(=O)NCc2cccnc2)N3C)cc1 | 38* | -30 | 34* | 63*
Cc1ccc2c(c1)NC(CCC(=O)NCCc1ccc(Cl)cc1)=NS2(=O)=O | 59* | 59* | 27 | 19
Clc1ccccc1Cn1c(C2CCCO2)nc2ccccc21 (configuration not stated) | 31* | 17 | 20 | 7
CCOC(=O)c1cccc(NC(=O)c2ccc(S(=O)(=O)N3CCN(C)CC3)cc2)c1 | -2 | . | 31* | 1
CCn1c(=O)c2nscc2n(CC(=O)Nc2ccc(C)cc2)c1=O | 19 | 13 | 5 | 17
COc1ccc(NC(=O)CSC2=NC3(CCCCC3)Nc3ccccc32)cc1 | -39 | 2 | -6 | -11
Cc1cccc(NC(=O)NCCN2CCc3ccccc3C2)c1 | 0 | -1 | -1 | 1
O=C(CSc1n[nH]c(-c2ccc(F)cc2)n1)Nc1ccc(F)cc1F | 15 | 1 | 11 | 1
CC(C(=O)Nc1sccc1C#N)N1CCCC1c1ccc2c(c1)OCCO2 (configuration not stated) | -17 | -12 | -2 | -13
O=C1NCCCn2cc(S(=O)(=O)NCc3cccc(F)c3)cc21 | -81 | -37 | 9 | -167
NS(=O)(=O)c1cccc(NC(=O)COc2ccc3c(c2)CCC3)c1 | 14 | 11 | 28 | 2
Cc1ccc(Nc2nc(N3CCN(c4ccc(F)cc4)CC3)nc3c2cnn3C)cc1 | 31* | 13 | 10 | 27
O=C(NC1CCCC1)c1cccc(-c2ccc(N3CCCC3)nc2)c1 | -40 | 51* | -3 | 7
CNC(=O)C1(C)CN(C(=O)CN2CCCCCC2=O)CCO1 (configuration not stated) | 24 | 13 | 13 | 14
O=C(/C=C/c1ccc(OCc2ccccc2)cc1)N1CCN(C(c2ccccc2)c2ccccc2)CC1 | -27 | -14 | -18 | 0
COCC(=O)N1CCC(c2cc(-c3ccnn3C)nc(C)n2)CC1 | -3 | -1 | -10 | -3
COc1ccc(N2CCCS2(=O)=O)cc1NC(=O)c1ccc(C)c(C)c1 | -11 | -13 | -10 | -13
CC(C)Oc1ccc(S(=O)(=O)N2CCOCC2)cc1NCC(=O)Nc1ccc(C(C)(C)C)cc1 | 33* | 14 | 11 | 20
Cn1c(N)c(S(=O)(=O)N2CCC(Cc3ccccc3)CC2)c(=O)n(C)c1=O | -15 | -16 | -9 | -39
CCn1c(Cn2cccn2)nc2cc(NC(=O)c3ccc(F)cc3)ccc21 | 0 | -5 | 53* | -14
O=c1c2ccccc2oc2nc(-c3cccs3)n(-c3ccccc3)c(=O)c12 | 33* | 57* | 9 | 98*
CCN(C=C1NC(=O)c2ccccc2N1)CC(=O)Nc1ccc(Cl)c(C(F)(F)F)c1 | -110 | -1 | 8 | 30*
COc1ccc(S(=O)(=O)N2CCC(C(=O)Nc3ccc4c(c3)OCO4)CC2)cc1 | 18 | 29 | 38* | 23
O=c1c2cnc(N3CCCCC3)nc2ccn1Cc1ccc2c(c1)OCO2 | -40 | 3 | 1 | 42*
SMILES | USP30 inh | USP17 block | USP28 block | USP8 block
Cc1cc2cc(CNC(=O)Cc3cccc4ccccc34)ccc2[nH]1 | -41 | 40* | -8 | 27
O=C(COc1ccccc1)Nc1ccc2c(c1)CN(C(=O)c1ccco1)CC2 | -5 | 7 | 26 | -7
c1ccc(Cn2c3ccccc3n3cc(-c4ccc(-c5ccccc5)cc4)nc23)cc1 | -196 | 22 | 0 | -1
O=C(CCC1CCCCC1)Nc1ccccc1C(=O)N1CCOCC1 | 40* | 70* | 34* | 80*
COc1ccc(C2/C(=C(\O)c3ccccc3)C(=O)C(=O)N2c2nc3ccc(F)cc3s2)cc1 (configuration not stated) | 55* | . | 15 | 8
O=C(Cn1cnc2c(oc3ccccc32)c1=O)NCc1ccccc1Cl | 0 | 87* | 1 | 22
CC(C)N1CC[C@@H]2[C@H]1C(=O)NC[C@H](CCC(=O)N1CCN(c3ccccc3)CC1)N2C | -3 | -61 | 4 | 20
Cc1cc(=O)oc2cc(NC(=O)c3noc4c3COc3ccccc3-4)ccc12 | 16 | 15 | 8 | 21
O=C(NCc1ccc(Cl)cc1)c1ccc2ccccc2n1 | -1 | 0 | 1 | -4
COc1cccc(NC(=O)C2C3C=CC4(O3)C2C(=O)N(CCc2ccc(Cl)cc2)C4C(=O)NC2CCCCC2)c1 (configuration not stated) | 7 | 6 | 13 | 50*
O=C(Cc1ccccc1)N1C[C@H]2C[C@H]3[C@](C1)(CN(Cc1cccnc1)S3(=O)=O)O2 | -23 | -43 | -9 | -216
Cc1cccc(-n2c(Cc3cc(=O)[nH]c(=O)[nH]3)nnc2SCC(=O)NCc2ccccc2Cl)c1 | 31* | 6 | 10 | 7
Cc1ccc(S(=O)(=O)N(Cc2cc3ccc(C)cc3[nH]c2=O)CC2CCCO2)cc1 (configuration not stated) | -85 | -20 | -10 | 0
Cc1ccc(Sc2ncccc2C(=O)Nc2ccnn2Cc2ccccn2)cc1 | -61 | -18 | -23 | -17
Cc1ccc(NC(=O)N2CCN(C3=CC4=NC(C)CN4C=N3)CC2)c(C)c1 (configuration not stated) | 34* | 17 | 15 | 3
Cc1ccc(NC(=O)CCc2nnc3c(=O)n(-c4cc(C)cc(C)c4)ccn23)cc1 | 43* | 15 | 5 | 42*
CC(C)NC(=O)c1ccc(-c2ccc(N3CCCCC3)nc2)cc1 | -19 | -9 | -19 | -3
Cc1ccc(C(=O)Nc2cc3c4c(c2)CC(=O)N4CCC3)cc1C | -5 | 10 | 72* | 30*
COc1cccc(C(=O)Nc2ccc(-n3cnnn3)cc2)c1 | 51* | 32* | 17 | 4
COc1ccc(N2CCN(c3ncc4c(=O)n(Cc5ccccn5)ccc4n3)CC2)cc1 | 9 | 5 | -2 | 7
Cc1cccc(NC(=O)CN2C(=O)C3CCCN3c3ncc(Cl)cc32)c1C (configuration not stated) | -269 | -21 | -72 | -2
COCc1cc(Sc2ccc(OC)cc2)nc(-c2ccccc2)n1 | 3 | 1 | 0 | 5
Cc1ccc(F)cc1S(=O)(=O)Nc1cnc(N2CCCC2)nc1 | -9 | -2 | -7 | -17
Cc1nc(-c2ccc(-c3noc(-c4ccnn4C)n3)cc2)cs1 | 40* | 33* | 0 | 10
CCOc1ccc(NC(=O)c2cc(-c3ccccc3)c(N3CCOCC3)s2)cc1 | 13 | 53* | 5 | 0
